Results as given in PubChem BioAssay AID1159580 (chemical genetic matrix, 2015).
Several values for one entry are separate records, joined by “and”; a condition that tells them apart may be missing. Equal values may be shown once. The whole screen tested about 5,500 compounds, of which about 2,000 (36%) were called active. About 18% were inconclusive and are not listed. No stated cut-off is given here; in the data, active means normalized growth mostly below about 0.91 (no sharp cut-off); inconclusive means no clear call, values can overlap the other calls; inactive means mostly above about 0.92. Some of the results follow.

Assay: chemical genetic growth profiling, strain panel (AID 1159580);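 further: tested at 20 µM; growth read once vehicle control cultures reached saturation at 30 °C; 1 = growth at the plate median or of vehicle wells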
Conditions: S. cerevisiae deletion strains, growth OD

Measured: normalized growth

C=C[C@@H](C1=CC(=O)C(OC)=C(OC)C1=O)c1ccccc1
active: locus YAL021C, strain ccr4, stronger effect = lower value 0.899 | locus YAL026C, strain drs2, stronger effect = lower value 0.405 | locus YAL030W, strain snc1, stronger effect = lower value 0.825 | locus YBL061C, strain skt5, stronger effect = lower value 0.859 | locus YBR009C, strain hhf1, stronger effect = lower value 0.273 | locus YBR021W, strain FUR4, stronger effect = lower value 0.516 | locus YBR023C, strain chs3, stronger effect = lower value 0.816 | locus YBR231C, strain swc5, stronger effect = lower value 0.742 | locus YBR279W, strain paf1, stronger effect = lower value 0.703 | locus YCL011C, strain gbp2, stronger effect = lower value 0.307 | locus YCL016C, strain dcc1, stronger effect = lower value 0.581 | locus YCL069W, strain vba3, stronger effect = lower value 0.45 | locus YCR088W, strain abp1, stronger effect = lower value 0.911 | locus YDL035C, strain GPR1, stronger effect = lower value 0.277 | locus YDL192W, strain arf1, stronger effect = lower value 0.266 | locus YDR137W, strain rgp1, stronger effect = lower value 0.694 | locus YDR150W, strain NUM1, stronger effect = lower value 0.61 | locus YDR162C, strain NBP2, stronger effect = lower value 0.0631 | locus YDR297W, strain sur2, stronger effect = lower value 0.802 | locus YDR318W, strain mcm21, stronger effect = lower value 0.181 | locus YDR334W, strain swr1, stronger effect = lower value 0.472 | locus YDR388W, stronger effect = lower value 0.827 | locus YDR392W, strain spt3, stronger effect = lower value 0.146 | locus YDR502C, strain sam2, stronger effect = lower value 0.665 | locus YEL003W, strain gim4, stronger effect = lower value 0.553 | locus YEL061C, strain CIN8 (second series), stronger effect = lower value 0.642 | locus YER015W, strain faa2, stronger effect = lower value 0.588 | locus YER155C, strain BEM2 (second series), stronger effect = lower value 0.413 | locus YER167W, strain BCK2, stronger effect = lower value 0.252 | locus YFR010W, strain ubp6, stronger effect = lower value 0.869 | locus YGL086W, strain mad1, stronger effect = lower value 0.142 | locus YGL173C, strain kem1, stronger effect = lower value 0.632 | locus YGL227W, strain vid30, stronger effect = lower value 0.473 | locus YGL240W, strain doc1, stronger effect = lower value 0.723 | locus YGL248W, strain PDE1, stronger effect = lower value 0.125 | locus YGL253W, strain hxk2, stronger effect = lower value 0.838 | locus YGR078C, strain PAC10, stronger effect = lower value 0.0851 | locus YGR135W, strain pre9, stronger effect = lower value 0.306 | locus YGR252W, strain gcn5, stronger effect = lower value 0.369 | locus YHR013C, strain ard1, stronger effect = lower value 0.507 | locus YHR027C, strain rpn1, stronger effect = lower value 0.775 | locus YHR030C, strain SLT2, stronger effect = lower value 0.0586 and 0.753 | locus YHR094C, strain hxt1, stronger effect = lower value 0.782 | locus YHR129C, strain ARP1, stronger effect = lower value 0.212 | locus YHR142W, strain chs7, stronger effect = lower value 0.603 | locus YHR200W, strain rpn10, stronger effect = lower value 0.788 | locus YIL066C, strain RNR3, stronger effect = lower value 0.148 | locus YIL073C, strain SPO22, stronger effect = lower value 0.341 | locus YIL125W, strain kgd1, stronger effect = lower value 0.919 | locus YJL092W, strain hpr5, stronger effect = lower value 0.883 | locus YJL095W, strain BCK1 (second series), stronger effect = lower value 0.468 | locus YJL115W, strain asf1, stronger effect = lower value 0.82 | locus YJL164C, strain tpk1, stronger effect = lower value 0.376 | locus YJL166W, strain qcr8, stronger effect = lower value 0.245 | locus YJL168C, strain set2, stronger effect = lower value 0.881 | locus YJR066W, strain TOR1, stronger effect = lower value 0.716
inactive: locus YBR171W, strain sec66, stronger effect = lower value 0.996 | locus YBR229C, strain ROT2, stronger effect = lower value 0.989 | locus YCL029C, strain bik1, stronger effect = lower value 0.968 | locus YDL005C, strain med2, stronger effect = lower value 1 | locus YDL040C, strain nat1, stronger effect = lower value 1.01 | locus YDL074C, strain BRE1, stronger effect = lower value 0.962 | locus YDL101C, strain DUN1, stronger effect = lower value 0.97 | locus YDL185W, strain tfp1, stronger effect = lower value 0.945 | locus YDR001C, strain nth1, stronger effect = lower value 0.997 | locus YDR069C, strain doa4, stronger effect = lower value 0.995 | locus YDR101C, strain arx1, stronger effect = lower value 0.998 | locus YDR159W, strain sac3, stronger effect = lower value 1.02 | locus YDR195W, strain ref2 1.09 | locus YDR335W, strain msn5, stronger effect = lower value 0.977 | locus YEL037C, strain rad23, stronger effect = lower value 0.952 | locus YER016W, strain bim1, stronger effect = lower value 0.999 | locus YER110C, stronger effect = lower value 0.97 | locus YER111C, strain swi4, stronger effect = lower value 0.994 | locus YER155C, strain BEM2, stronger effect = lower value 0.985 | locus YGL078C, strain dbp3, stronger effect = lower value 0.966 | locus YGL167C, strain pmr1, stronger effect = lower value 0.972 | locus YHR079C, strain IRE1 (second series), stronger effect = lower value 0.96 | locus YHR079C, strain IRE1, stronger effect = lower value 0.888 | locus YIR030C, strain dcg1, stronger effect = lower value 0.967 | locus YJL129C, strain trk1, stronger effect = lower value 0.978 | locus YJL134W, strain LCB3, stronger effect = lower value 0.986 | locus YJL154C, strain vps35, stronger effect = lower value 1.01 | locus YJL187C, strain SWE1 (second series), stronger effect = lower value 0.977
0.892 (inactive) and 0.782 (active): locus YJL095W, strain BCK1, stronger effect = lower value
